Bioassay records: PubChem, National Center for Advancing Translational Sciences (NCATS)
DT40 TDP1 no CPT: qHTS for Inhibitors of human tyrosyl-DNA phosphodiesterase 1 (TDP1): qHTS in cells in absence of CPT; DT40 Tdp1-/- hTDP1 cells, no CPT, ATP luminescence, 48 h; Potency, µM (doses to about 46.2 µM), for the others: top-dose activity change, negative = growth inhibition, hits mostly inhibitors; actives 15% (n = 420,000); also: nearly all actives have a fitted effect of over 55% in size
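Cells were dispensed at 400 per well, compounds added by pin tool, plates incubated ≥48 hr at 37 °C, then CellTiter-Glo added for 30 min at room temperature before luminescence reading. Line: DT40 Tdp1-/- complemented with hTDP1; camptothecin omitted.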
VDR inhibitor: Inhibitors of the vitamin D receptor (VDR): qHTS; AID 504847, 2011; Vitamin D3 receptor (Homo sapiens), P11473; Potency, µM, without a hit: max response, negative = inhibition, actives largely listed as inhibitors; VDR-SRC2-3 peptide fluorescence polarization, 2 h; actives 0.93% (n = 400,000)
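Compounds are added to VDR with labelled SRC2-3 coactivator peptide and held 2 h at room temperature. Inhibition of the VDR–peptide interaction is then read as a change in fluorescence polarization.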
PLK1 PBD block: qHTS for Inhibitors of PLK1-PDB (polo-like kinase 1 - polo-box domain): Primary Screen; Serine/threonine-protein kinase PLK1 (Homo sapiens), P53350; AID 720504, 2013; Plk1 PBD binding of FITC phosphopeptide, fluorescence polarization; Potency, µM, for the others: max response, negative = inhibition, actives largely listed as inhibitors; actives 2.8% (n = 360,000); also: series mostly up to about 57 µM; nearly all actives have a fitted effect of over 65% in size
KAT2A inh: qHTS Assay for Inhibitors of GCN5L2. Histone acetyltransferase KAT2A (Homo sapiens), Q92830. GCN5L2 HAT assay, ThioGlo1 CoA-SH fluorescence. Potency, µM (top dose mostly 58.9 µM), for inactives: at the highest dose activity change, negative = inhibition, hits mostly inhibitors. actives 0.21% (n = 390,000). AID 504327, 2011
Target sequence (Q92830 whole entry, looked up): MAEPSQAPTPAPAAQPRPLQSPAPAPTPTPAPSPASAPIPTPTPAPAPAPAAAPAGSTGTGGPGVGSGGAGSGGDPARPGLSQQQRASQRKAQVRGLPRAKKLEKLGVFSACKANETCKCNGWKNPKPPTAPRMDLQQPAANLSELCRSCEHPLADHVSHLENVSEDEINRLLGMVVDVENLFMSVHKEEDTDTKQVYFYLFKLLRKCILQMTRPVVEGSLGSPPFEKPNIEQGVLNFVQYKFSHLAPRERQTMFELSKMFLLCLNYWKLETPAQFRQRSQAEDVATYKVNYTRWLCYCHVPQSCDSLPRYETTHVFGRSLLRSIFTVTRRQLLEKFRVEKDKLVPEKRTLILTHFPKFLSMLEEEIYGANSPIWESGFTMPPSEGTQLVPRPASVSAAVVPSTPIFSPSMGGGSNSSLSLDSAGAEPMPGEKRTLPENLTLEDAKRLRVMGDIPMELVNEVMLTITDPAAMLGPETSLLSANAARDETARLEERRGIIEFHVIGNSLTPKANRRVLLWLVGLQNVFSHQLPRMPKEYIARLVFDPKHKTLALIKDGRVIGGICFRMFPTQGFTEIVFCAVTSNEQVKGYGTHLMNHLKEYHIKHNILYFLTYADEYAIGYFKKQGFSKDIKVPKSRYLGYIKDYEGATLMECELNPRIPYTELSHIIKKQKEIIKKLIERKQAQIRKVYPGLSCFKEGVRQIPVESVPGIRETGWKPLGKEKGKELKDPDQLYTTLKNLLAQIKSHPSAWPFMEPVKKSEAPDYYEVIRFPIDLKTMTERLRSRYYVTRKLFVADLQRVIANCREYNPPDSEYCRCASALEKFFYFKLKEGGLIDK
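Preincubate 20nM GCN5L2 with compound 15 min, RT → add 50uM ThioGlo1 + 75uM H3(1-25) + 70uM acetyl-CoA → read fluorescence 0 and 20 min. Primary qHTS; fluorescent artifacts likely.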
DT40 TDP1 CPT: qHTS for Inhibitors of human tyrosyl-DNA phosphodiesterase 1 (TDP1): qHTS in cells in presence of CPT. chicken DT40 Tdp1-/-;hTDP1 cells + 20 nM CPT, ATP luminescence, 48 h. Potency, µM (series often up to 46.2 µM), inactives show at the top dose activity change, negative = growth inhibition, hits mostly inhibitors. actives 12% (n = 420,000). AID 686979, 2013; also: nearly all actives have a fitted effect of over 55% in size
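Cell growth measured by CellTiter-Glo luminescence after a minimum 48 h, 37 C compound exposure with 20 nM CPT in Tdp1-knockout DT40 cells stably expressing hTDP1, seeded 400/well; qHTS titration format.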
TDP1 block: qHTS Assay for Inhibitors of Tyrosyl-DNA Phosphodiesterase (TDP1). recombinant TDP1, AlphaScreen DNA substrate cleavage. Tyrosyl-DNA phosphodiesterase 1 (Homo sapiens), Q9NUW8. Potency, µM (top dose mostly 130 µM), for inactives: at the highest dose activity change, negative = inhibition, hits mostly inhibitors. actives 0.28% (n = 350,000). AID 485290, 2010; also: nearly all actives have a fitted effect of over 40% in size
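E. coli-derived human Tdp1, 1 nM final. Cpd preinc 15 min RT; substrate 15 nM final, 5 min RT; AS bead mix 10 ug/ml final, 10 min RT. Signal loss = tyrosine-FITC cleavage. No-enzyme wells = max signal.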
* = called active by the depositor; ? = inconclusive; / = no result given; [ ] = another dose, or the depositor's remark. Sampled rows, rich in hits. Any-hit rate of the full collection: about 18%. Calls follow the shape of the dose curve; as a rule, active = well fitted curve in the direction sought with a large enough effect; inconclusive = small, poorly fitted or top-dose-only effect, or another doubt; inactive = no such curve, though single readings can be large; an effect the other way counts as inactive or inconclusive. % is scaled to controls: 0 for no effect and ±100 for the full control effect; potency is read from the fitted curve at half-maximal effect.

SMILES | DT40 TDP1 no CPT | VDR inhibitor | PLK1 PBD block | KAT2A inh | DT40 TDP1 CPT | TDP1 block
Cc1nc(N)sc1-c1csc(Nc2ccccc2)n1 | ? | ? | 27µM* | -2% | ? | 13%
N#Cc1nc(N2CCCC2)nc(N(c2ccccc2)c2ccccc2)n1 | -20% | -13% | / | / | 9% | -1%
COc1ccc(Cc2[nH]n3c(=O)cc(C)nc3c2-c2ccccc2)cc1 | ? | -13% | -5% | 0% | ? | 1%
O=C(CN1CCN(c2ccccn2)CC1)Nc1ccc([N+](=O)[O-])cc1C(=O)Nc1ccccc1F | 7.3µM* | -7% | -6% | -10% | 23µM* | 4%
CCCNC(=O)C1(C)CCCN(Cc2ccc(-c3ccccc3)o2)C1 (stereo not given) | 21µM* | / | -7% | / | 23µM* | /
COc1ccc(-c2nc3cc(C)ccn3c2NC(=O)c2cccc(F)c2)cc1 | ? | 5% | / | 1% | ? | 3%
Cc1ccc(Cn2c(C)c3cnn(CC(=O)NCCc4ccc(Cl)cc4)c(=O)c3c2C)cc1 | ? | -9% | / | -7% | ? | 0%
COc1ccc(-c2nc3ccc(Cl)cn3c2Cc2cccc(Cl)c2)cc1OC | ? | / | 3% | / | ? | /
Cc1cccc(CNC(=O)Cc2ccc(NC(=O)N3CCCCc4ccccc43)cc2)c1 | 16µM* | 10% | / | -18% | ? | -1%
COc1cc(OC)c2nc(-c3cc4c(c(OC)c3)OCCN(C(=O)CC3NC(=O)c5ccccc53)C4)cc(C)c2c1 (stereo not given) | 23µM* | / | / | / | ? | /
N=c1c2c(-c3ccccc3)c(-c3ccccc3)n(Cc3ccco3)c2ncn1CCCO | 23µM* | -22% | 16% | -4% | 13µM* | 3%
CCn1c(SCc2nc(-c3cccs3)no2)nnc1-c1c[nH]c2ccccc12 | 23µM* | 6% | -11% | -8% | ? | 0%
CC(C)c1cccc(C(C)C)c1NS(=O)(=O)c1cccs1 | ? | -11% | / | -2% | ? | -1%
Cc1cccc(NC(=O)CCC2CCN(C(=O)c3ccc(C)s3)CC2)c1 | 4.1µM* | -2% | -1% | -2% | -20% | 7%
Cc1ccc2[nH]c(-c3ccccc3)cc(=O)c2c1 | 0.65µM* | 17% | 1% | -6% | 0.82µM* | -1%
COc1cc(C(=O)NN=Cc2ccc(N(C)C)cc2)cc(OC)c1OC | 0.92µM* | / | -6% | / | 0.92µM* | /
CSc1ccccc1NC(=O)CN(C)CC(=O)Nc1cc(C)ccc1C | 21µM* | 6% | -13% | 31% | -4% | -3%
COc1ccc(S(=O)(=O)N(CCc2ccccc2)CC(=O)Nc2ccc(C)c(C)c2)cc1OC | 16µM* | -6% | / | -2% | 15µM* | 1%[12.3 µM]
CCN(CC)c1ccc(/C=N/NC(=O)c2nnn(-c3nonc3N)c2-c2ccc(C)cc2)cc1 | ? | -10% | 0% | -11% | ? | 2%
O=C(COC(=O)CCc1nc2ccccc2c(=O)[nH]1)Nc1ccc(Cl)cn1 | ? | ? | 15µM* | -9% | ? | -1%
O=C(Nc1ccccc1)c1nc[nH]c1C(=O)NCCCCNC(=O)c1[nH]cnc1C(=O)Nc1ccccc1 | 12µM* | -11% | -13% | 1% | 6.5µM* | 2%
O=C(CSc1nc2ccccc2nc1Cc1ccc(Cl)cc1)N1CCN(c2ccccc2)CC1 | ? | 24% | / | -11% | -9% | 0%
COC(=O)c1c(O)c2ccccc2[nH]c1=O | -4% | -4% | -8% | 0% | -2% | -5%
CC(=O)Nn1c(COc2ccccc2C)nc2ccccc2c1=O | 2% | 7% | -8% | -1% | -2% | 2%
CCc1nc2ccccc2n1CCCCOc1cccc(C)c1 | 23µM* | 11% | / | -6% | ? | 0%
SMILES | DT40 TDP1 no CPT | VDR inhibitor | PLK1 PBD block | KAT2A inh | DT40 TDP1 CPT | TDP1 block
C[C@H]1/C=C\CC(=O)OC[C@H](C)C(=O)N2CCC[C@@H]2C(=O)OC1 | / | / | / | / | / | 10%[21 µM]
COc1cccc(-c2nc3n(n2)C(c2cccs2)C(C(=O)Nc2cccnc2)=C(C)N3)c1 (stereo not given) | ? | -8% | 1% | 0% | 15µM* | 9%
Cc1ccc(N2CC(O)CSC2=Nc2ccccc2)cc1 (stereo not given) | ? | / | -6% | / | ? | /
O=C(NCCN1CCCC1)c1ccc2c(=O)n(CCc3ccccc3)c(=O)[nH]c2c1 | 29µM* | 12% | -1% | 0% | 18µM* | 6%
COc1ccc(-n2c(=O)c(-c3cccs3)nc3cnc(Oc4ccccc4)nc32)cc1 | -16% | -4% | / | 134% | 2% | /
C=CC[C@H](CC(=O)N(CCO)Cc1ccccc1)C(=O)N[C@H](COC(=O)[C@@H](CC=C)CC(=O)OC(C)(C)C)Cc1c[nH]c2ccccc12 | 16µM* | -21% | -5% | -15% | 23µM* | 4%
CN1C(=O)/C(=C/c2ccccc2Cl)Sc2ccc(C(=O)N3CCCC3)cc21 | 26µM* | -24% | -13% | -14% | ? | 5%
COc1ccc(Nc2cc(C(=O)NCCCN3CCN(C)CC3)c3ccccc3n2)cc1OC | -18% | 3% | -11% | 6% | -15% | 6%
Cc1c(NC(=O)Nc2ccc(F)cc2F)c(=O)n(-c2ccccc2)n1C | 12% | -6% | -13% | -4% | -17% | 7%
CCN(C(=S)Nc1ccc(Oc2ccccc2)cc1)c1ccccc1 | ? | -6% | -12% | -2% | -6% | 0%
O=C(Nc1ccc(Oc2ccc(NC(=O)Nc3ccc([N+](=O)[O-])cc3)cc2)cc1)Nc1ccc([N+](=O)[O-])cc1 | 2.1µM* | -11% | ? | -6% | 2.3µM* | 0%
Cc1cccc(C)c1NC(=O)c1csc2c1CCCC2 | 5.2µM* | -27% | / | -3% | 3.7µM* | -5%
O=C1NC(=O)/C(=C\c2ccccc2OCc2ccccc2)S1 | -13% | -9% | ? | -18% | -2% | 1%
Cc1nc2sccn2c(=O)c1CCN1CCC(=C(c2ccccc2)c2ccc(F)cc2)CC1 | 12µM* | -9% | / | -6% | 13µM* | 8%
